This is one part of a sample in which hits are shown more often than they occur.
Shiga toxin inh: A qHTS for Small Molecule Inhibitors of Shiga Toxin. inhibition, % at 38.7 µM. Vero cells, Shiga toxin protein synthesis inhibition reporter. AID 2315, 2010. 290,000 compounds, 9.2% hits; in the data active = inhibition mostly above about 28%, no sharp cut-off; inactive = mostly below about 43%; also: 0% is about no effect
Cycloheximide cs: Cycloheximide Counterscreen for Small Molecule Inhibitors of Shiga Toxin | cell reporter, cycloheximide protein synthesis inhibition counterscreen | max response, % | 300,000 compounds, 12% hits | AID 2314, 2010; in the data active = max response mostly above about 13%, no sharp cut-off; inactive = mostly below about 14%; also: read at 38.3 µM for the half of the compounds with a filed dose; 0% is about no effect
RE007 growth inh: qHTS Assay for Inhibitors of the HIV-1 protein Vpr; Potency, µM (doses to about 92.2 µM), for inactives: top-dose activity change, negative = less growth, most hits filed as inhibitors; S. pombe RE007 Vpr strain, BacTiter-Glo ATP luminescence, 24 h; 360,000 compounds, 0.21% hits; AID 651644, 2012; active = well fitted falling curve with a large enough effect; inconclusive = small, poorly fitted or top-dose-only effect; inactive = no such curve, though single readings can be large or run the other way; also: potency is read from the fitted curve at half-maximal effect; % is scaled to controls: 0 for no effect and ±100 for the full control effect; nearly all actives have a fitted effect of over 50% in size
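Fission yeast RE007 carrying one integrated HIV-1 vpr copy, seeded at OD 0.01 in PMG+AL medium with 23 nL pinned compound. Grown 24 h at 30 degrees; viability read by BacTiter-Glo luminescence after 5 min.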
Tb PYK inh: qHTS of Trypanosoma Brucei Inhibitors. Potency, µM (top dose mostly 76.8 µM), inactives show at the highest dose activity, negative = inhibition, usual class: inhibitors. pyruvate kinase (Trypanosoma brucei), Q57TT1. 410,000 compounds, 0.12% hits. TbPYK enzyme, Kinase-Glo Plus ATP luminescence, 45 min; also: potency is read from the fitted curve at half-maximal effect; % is scaled to controls: 0 for no effect and ±100 for the full control effect; nearly all actives have a fitted effect of over 50% in size
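Assay buffer: 50 mM TEA pH 7.2, 100 mM KCl, 10 mM MgCl2, 0.05% BSA, 0.01% Tween-20. Pyruvate kinase from T. brucei plus substrate met compound, then ADP (130 uM final). Luminescence was read post 45 min RT.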
LmPK inhibitor: qHTS Assay for Inhibitors of Leishmania Mexicana Pyruvate Kinase (LmPK). Q27686. purified LmPK, Kinase-Glo ATP luminescence, 1 h. Potency, µM (top dose mostly 57.5 µM), for inactives: at the highest dose activity change, negative = inhibition, hits mostly inhibitors. 290,000 compounds, 0.37% hits. AID 1721, 2009; also: potency is read from the fitted curve at half-maximal effect; % is scaled to controls: 0 for no effect and ±100 for the full control effect
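Purified LmPK (0.1 nM) with 0.5 mM PEP and 0.1 mM ADP in imidazole buffer pH 7.2 with MgCl2/KCl, 1 h at room temperature. ATP formed was read by luciferase luminescence and normalized to no-enzyme and uninhibited controls.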
FBPA Giardia inh: qHTS Assay for Inhibitors of Fructose-1,6-bisphosphate Aldolase from Giardia Lamblia; Potency, µM (highest dose often 59.6 µM), for inactives: at the top dose activity, negative = inhibition, most hits filed as inhibitors; 290,000 compounds, 0.71% hits; purified Giardia FBPA; A8B2U2; also: potency is read from the fitted curve at half-maximal effect; % is scaled to controls: 0 for no effect and ±100 for the full control effect; nearly all actives have a fitted effect of over 55% in size
Target sequence (A8B2U2 whole entry, looked up): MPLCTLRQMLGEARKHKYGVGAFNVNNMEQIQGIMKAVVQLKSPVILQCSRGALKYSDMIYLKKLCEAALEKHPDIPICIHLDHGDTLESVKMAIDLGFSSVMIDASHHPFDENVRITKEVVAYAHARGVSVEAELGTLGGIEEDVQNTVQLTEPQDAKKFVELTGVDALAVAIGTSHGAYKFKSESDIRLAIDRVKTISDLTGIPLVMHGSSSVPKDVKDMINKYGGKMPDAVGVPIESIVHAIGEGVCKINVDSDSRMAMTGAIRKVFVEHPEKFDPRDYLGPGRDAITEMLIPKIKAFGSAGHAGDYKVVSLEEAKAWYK
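Giardia FBPA (40 nM reagent) was preincubated 10 min at RT with compound (up to 57.5 uM final), then substrate plus GAPDH/TPI/NAD/arsenate coupling system with diaphorase/resazurin was added; resorufin fluorescence (525/598 nm) was read after 20 min.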
Numbers without * were called inactive; ? = inconclusive; / = no result given; [ ] = another dose, or the depositor's remark. Unless noted, calls follow the shape of the dose curve; as a rule, active = well fitted curve in the direction sought with a large enough effect; inconclusive = small, poorly fitted or top-dose-only effect, or another doubt; inactive = no such curve, though single readings can be large; an effect the other way counts as inactive or inconclusive.

SMILES	Shiga toxin inh	Cycloheximide cs	RE007 growth inh	Tb PYK inh	LmPK inhibitor	FBPA Giardia inh
CCC(=O)Nc1ccc(Nc2ccccc2)cc1	34*	16*	21%	-2%	-2%	1%
COc1cccc(NC(=O)Nc2ccc3c(c2)nnn3C)c1	59*	32*	-7%	-8%	1%	0%
CC(=O)N1[C@H](C)C=C[C@]1(Cc1ccccc1)C(=O)O	-7	-3	10%	0%	-1%	1%
COc1ccccc1C(=O)Nc1nnc(S(=O)(=O)N2CCC(C)CC2)s1	5	-2	0%	-9%	6%	-11%
CN(C)CCNC(=O)c1ccc(Cn2c(=O)c3cccn3c3cccnc32)cc1	/	/	/	13%	/	/
O=[N+]([O-])c1ccc(SCCc2ccccn2)cc1	50*	21*	-6%	-19%	-9%	1%
COc1cccc(/C=N/Nc2nc(C)cc(=O)[nH]2)c1OC	45*	21*	6%	-21%	0%	-14%
Cc1ccc(NC(=O)C2OCCc3ccccc32)cc1C (centres undefined)	100*	37*	-18%	5%	5%	1%
C[C@@H](C(=O)Nc1nc2ccc(F)cc2s1)N1C(=O)C2CC=CCC2C1=O (some centres undefined)	57	23*	-1%	-2%	8%	7%
O=C(Nc1nnc(SCc2ccc(F)cc2)s1)c1cccnc1Cl	14	18*	-19%	-4%	-1%	11%
CCc1nnc(NC(=O)CSc2nc3c(cc2C#N)CCC3)s1	70*	32*	-10%	0%	-1%	0%
O=C(/C=C/c1ccccc1Cl)c1ccc(O)cc1	54*	29*	-5%	-5%	-11%	-1%
Nc1c(C(=O)NCCc2ccccc2)nnn1Cc1ccccc1	43*	30*	-4%	0%	4%	5%
Cc1ccc(C)c(OCc2cc(C(=O)NC3CCN(Cc4ccccc4)CC3)no2)c1	23	29*	-8%	9%	9%	0%
COc1ccc(C(=O)/C=C/c2cn(CN3CCN(C)CC3)c3ccccc23)cc1	49*	43*	?	-1%	5%	-20%
CC(=O)c1ccc(NC(=O)c2ccn(C(=O)OCC(C)C)n2)cc1	56*	71*	?	-5%	-9%	3%
COc1ccccc1-c1c(C)nn2c(N3CCN(c4cccc(Cl)c4)CC3)cc(C)nc12	/	/	/	0%	/	/
CSc1nc(-c2cccs2)c(C#N)c(=O)[nH]1	26	8.9*	-7%	-13%	-4%	10%
CCOc1c2ccc(C(=O)NCCc3cccs3)cc2nn1CC	89*	48*	6%	4%	1%	6%
CCCc1ccc(S(=O)(=O)N/N=C\c2ccc3c(c2)OCO3)cc1	4	-3	6%	0%	-3%	-7%
CCOc1ccc(NC(=O)CN2C(=O)C(C)SC(C)C2=O)cc1 (centres undefined)	54	25*	4%	2%	7%[11.5 µM]	-1%
Cn1c(SCC(=O)Nc2nc3ccccc3s2)ncc(C(=O)Nc2ccc(Cl)cc2)c1=O	/	/	/	-5%	/	/
CCOC(=O)C1=C(CN2CCCCC2)NC(=O)NC1c1ccc(C)cc1 (centres undefined)	/	/	/	2%	/	/
Clc1cccc(N/N=C/c2ccc(N3CCOCC3)s2)c1	18	23*	162%	-9%	1%	-14%
COc1ccc(C(=O)Nc2nc3cc4c(cc3s2)OCO4)c(OC)c1	66*	38*	9%	3%	0%	6%
SMILES	Shiga toxin inh	Cycloheximide cs	RE007 growth inh	Tb PYK inh	LmPK inhibitor	FBPA Giardia inh
CC(C)N(C)C1CCN(S(=O)(=O)c2ccc3[nH]c(=O)ccc3c2)CC1	/	/	/	-5%	/	/
C/C(=N\N1CCCCCC1)c1c(O)n(-c2ccccc2)c(=O)[nH]c1=O	-2	0	7%	2%	-4%	-1%
O=C(CSc1nc2ncccc2[nH]1)c1ccc2c(c1)OCO2	43*	39*	3%	0%	-3%	1%
CC(C)(C)SCCNC(=O)COc1ccccc1	16	27*	-6%	0%	0%	4%
N=C1N=C(N)c2cc3ccccc3cc21	/	/	/	3%[157 µM]	/	/
COC(=O)C/C=C1\c2ccccc2[C@H](OC)[C@H]1C	/	/	/	/	/	1%[12.9 µM]
COC(=O)c1ccc(-c2noc(CN(C)CC3CCCCO3)n2)cc1 (centres undefined)	54	43*	-12%	1%	-3%	0%
Cc1ccc(NC(=O)Cc2ccccc2)c(C)c1	17	17	/	/	0%	1%
Cc1cccc(NC(=O)c2ccc3c(c2)CCN3S(C)(=O)=O)c1C	/	18*	-5%	-1%	-1%	0%
Cc1cccc(N(CC(N)=O)C2SC(=O)N(Cc3cccc(C(=O)O)c3)C2=O)c1 (centres undefined)	/	/	/	3%	/	/
COc1ccc(C(=O)NCC(c2cccs2)S(=O)(=O)c2ccc(F)c(C)c2)cc1 (centres undefined)	/	/	/	-1%	/	/
Cc1cccc(/C=C(\c2nc3ccccc3[nH]2)S(=O)(=O)c2ccccc2)c1	-6	-4	-2%	0%	7%	0%
CCCC(CCC)C(=O)NC1CC(=O)N(c2ccc3c(c2)OCCO3)C1 (centres undefined)	/	/	/	1%	/	/
O=C1C(c2[nH]c3ccc(S(=O)(=O)O)cc3c2O)=Nc2ccc(S(=O)(=O)O)cc21	-3	11	/	0%	/	18µM*
O=C(CSc1nc2ccccc2[nH]1)Nc1nc(-c2ccc(Br)cc2)cs1	18	10	3%	-3%	0%	-1%
O=C(/C=C/c1ccccc1Cl)c1cccnc1	3	5	?	-22%	-16%	-1%
CN(C(=O)c1cc2c(=O)n3ccccc3nc2n1C)C1CCCCC1	105*	62*	3%	0%	0%	/
Oc1cccc(/C=N/Nc2ccc(Cl)nn2)c1	68*	42*	18%	0%	-5%	-10%
COc1ccc(-n2nc(C(=O)N3CCCC(C)C3)c3c4ccccc4n(C)c3c2=O)cc1 (centres undefined)	/	/	/	-1%	/	/
CCc1nnc2n1N=C(c1cccc([N+](=O)[O-])c1)CS2	-10	-1	-2%	1%	-1%	-1%
COc1cccc(OCCOc2ccc(/C=C3/SC(=S)NC3=O)cc2)c1	2	-1	12%	-19%	-3%	3%
Cn1c(=O)c(-c2cccc(C#N)c2)nc2cnc(Oc3ccccc3)nc21	/	/	/	/	/	5%
O=C(CNC(=O)C1CCCCC1)OCC(=O)c1ccc(Br)cc1	56*	41*	0%	-3%	-4%	1%
O=C(COC(=O)c1ccc(Cl)cc1)NC1CCCCCC1	/	/	17%	5%	/	/
Cc1cccc(NC(=O)N2CCc3ccccc3C2)c1C	39*	29*	19%	1%	4%	9%
CC1CCCC(NC(=O)/C=C/c2c(F)cccc2Cl)C1C (centres undefined)	/	/	11%	-7%	/	/
NC(=O)c1ccc(NC(=O)Cc2csc(-c3ccccc3)n2)cc1	-3	-3	-2%	0%	1%	3%
C=C(CCC12O[C@H](C(=O)O)[C@@](O)(C(=O)O)[C@](C(=O)O)(O1)[C@H](OC(=O)/C=C/[C@@H](C)C[C@@H](C)CC)[C@H]2O)[C@@H](OC(C)=O)[C@H](C)Cc1ccccc1	18	7	/	/	/	?

Screens from PubChem.
